A number with no mark means an inactive call. The rule behind the calls is not given here.

The target of the assay is L-lactate dehydrogenase (Plasmodium falciparum (isolate CDC / Honduras)) (UniProt Q27743). The assay is described as follows: PfLDH activity inhibition – cell lysate, 3D7 strain, counter-screen for P. falciparum growth inhibition project (AID 2304).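 Note: 0% = vehicle and 100% = reference inhibitor.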 Particulars: P. falciparum 3D7 crude extract, LDH APAD/NBT absorbance; at 2 µM; hits give high values.
Sequence of L-lactate dehydrogenase (Plasmodium falciparum (isolate CDC / Honduras)) (Q27743 whole entry, looked up): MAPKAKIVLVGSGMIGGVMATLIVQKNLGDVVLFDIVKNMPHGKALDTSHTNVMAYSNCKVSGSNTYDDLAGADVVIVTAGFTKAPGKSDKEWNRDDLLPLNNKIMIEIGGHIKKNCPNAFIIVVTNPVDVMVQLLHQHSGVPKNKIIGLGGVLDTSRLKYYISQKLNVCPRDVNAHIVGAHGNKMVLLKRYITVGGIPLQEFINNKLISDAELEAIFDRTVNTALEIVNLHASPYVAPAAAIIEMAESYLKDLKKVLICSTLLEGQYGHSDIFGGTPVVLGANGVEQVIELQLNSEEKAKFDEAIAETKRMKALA
As to `Cn1c(Nc2cc(C(C)(C)C)on2)nc2cc(Nc3ccnc(Nc4cccc(CS(C)(=O)=O)c4)n3)ccc21`, the inhibition was -4%.
In the case of `CN(C)CCN(C)Cc1ccc(-c2ccc3c(Nc4ccc(Oc5ccccc5)cc4)ccnc3c2)o1` it was -4%.
The same measure for `O=C(NCCCN1CCOCC1)c1cccc(Nc2nccc(Nc3ccc(Oc4ccccc4)cc3)n2)c1`: -9%; for `COc1ccc(-c2cnc3ccc(NC4CCC(O)CC4)nn23)cn1` (stereo unspecified): 4%; for `COCCNCc1cccc(-c2ccc3c(Nc4ccc(Oc5ccccc5)cc4)ccnc3c2)c1`: 2%.
Regarding `CC(C)(CNC(=O)[C@H]1CCCN1)c1nc(-c2ccc(Cl)c(O)c2)c(-c2ccncc2)[nH]1`, the inhibition was -1%.
In the case of `CC(C)(CNCc1ccc(Cl)cc1)c1nc(-c2ccc(Cl)c(O)c2)c(-c2ccncc2)[nH]1` it was 5%.
For the compound `Nc1ncc(-c2cn[nH]c2)cc1-c1nc2ncc(Cl)cc2[nH]1`, the inhibition was 1%.
With `CN1CCN(Cc2cccc(Nc3nccc(Nc4ccc(Oc5ccccc5)cc4)n3)c2)CC1`, the inhibition is 2%.
Consider `CC(C)(CNCc1ccc(Cl)c(Cl)c1)c1nc(-c2ccc(Cl)c(O)c2)c(-c2ccncc2)[nH]1`, for which the inhibition was -3%.
For `O=C(NCCN1CCCCC1)c1ccc(Nc2nccc(Nc3ccc(Oc4ccccc4)cc3)n2)cc1`, the inhibition was -2%.
In the case of `COc1cc2nccc(Nc3ccc(Oc4ccccc4)cc3)c2cc1OC` it was -1%; in that of `COc1ccc(CNCC(C)(C)c2nc(-c3ccc(Cl)c(O)c3)c(-c3ccncc3)[nH]2)cc1`, 1%.
The same measure for `COCCNCc1ncsc1-c1ccc2c(Nc3cc(O)c(Cl)cc3F)ccnc2c1`: -5%.
As to `Nc1ncc(-c2cn[nH]c2)cc1-c1nc2ccc(F)cc2[nH]1`, the inhibition is -3%.
In the case of `CC(C)(CNC(=O)C1CCN(Cc2ccoc2)CC1)c1nc(-c2ccc(Cl)c(O)c2)c(-c2ccncc2)[nH]1` it was -2%; in that of `Cc1ccc(O)cc1Nc1ccnc2cc(-c3cccc(CNCCS(C)(=O)=O)c3)ccc12`, 2%.
As to `CC(C)(CN)c1nc(-c2ccc(Cl)c(O)c2)c(-c2ccnc(N)n2)[nH]1`, the inhibition was -5%.
Consider `CN(C)CCNCc1nc(-c2ccc3c(Nc4ccc(Oc5ccccc5)cc4)ccnc3c2)cs1`, for which the inhibition was 6%.
In the case of `CNCC(C)(C)c1nc(-c2ccc(Cl)c(O)c2)c(-c2ccncc2)[nH]1` it was -2%; in that of `CC(C)(CNCCOc1ccc(Cl)cc1)c1nc(-c2ccc(Cl)c(O)c2)c(-c2ccnc(N)n2)[nH]1`, -6%.
In the case of `CS(=O)(=O)Nc1cccc(-c2cnc3[nH]cc(-c4cccc(CN)c4)c3c2)c1`, the inhibition is -2%.
The same measure for `CN1CCN(c2ccc(Nc3ncc(Cl)c(Nc4cccnc4C(N)=O)n3)cc2)CC1`: -1%.
The same measure for `CNC(=O)c1ccccc1Nc1nc(Nc2ccc(C(=O)O)cc2)ncc1Cl`: -2%.
The same measure for `CN1CCC=C(C(=O)NCC(C)(C)c2nc(-c3ccc(Cl)c(O)c3)c(-c3ccncc3)[nH]2)C1`: -1%; for `CC(C)(CNC(=O)C1CCN(CCOc2ccc(Cl)cc2)CC1)c1nc(-c2ccc(Cl)c(O)c2)c(-c2ccncc2)[nH]1`: 7%.
Take `Oc1cccc(-c2cnc3ccc(NCc4ccc(F)cc4)nn23)c1`: the inhibition was 2%.
Regarding `CC(C)(CNC(=O)[C@H]1CCCCN1)c1nc(-c2ccc(Cl)c(O)c2)c(-c2ccncc2)[nH]1`, the inhibition is -3%.
The same measure for `CS(=O)(=O)Cc1ccc(Nc2nccc(-c3c(-c4cccc(NC(=O)c5c(F)cccc5F)c4)nn4ncccc34)n2)cc1`: 1%; for `O=c1[nH]ccc2nc(N[C@@H]3CCNC3)nc(Nc3ccc4c(c3)S(=O)(=O)CC4)c12`: -2%; for `CS(=O)(=O)CCNCc1cccc(-c2ccc3c(Nc4cc(O)c(Cl)cc4F)ccnc3c2)c1`: -7%.
On to `Cc1cc(F)ccc1-c1nc(Nc2ccncc2)c2ccn(C)c2n1`, for which the inhibition was 5%.
Turning to `CN(C)CCN(C)Cc1nc(-c2ccc3c(Nc4ccc(Oc5ccccc5)cc4)ccnc3c2)cs1`, the inhibition is -3%.
The same measure for `COc1ccc(C(=O)NCC(C)(C)c2nc(-c3ccc(Cl)c(O)c3)c(-c3ccncc3)[nH]2)cc1OCCN(C(C)C)C(C)C`: 4%; for `Cc1cccc2[nH]c(-c3cc(-c4cn[nH]c4)cnc3N)nc12`: 0%; for `c1cncc(Oc2ccc(Nc3ccnc4cc(-c5cccc(CNCCN6CCOCC6)c5)ccc34)cc2)c1`: 4%.

(Values after PubChem BioAssay.)
